# Reference: PubChem BioAssay (NCATS)
# Where “and” joins values, the source holds several entries; their conditions need not be identical. Identical values can stand only once. Results filed as inconclusive are left out. Calls of active or inactive are those of the source. Calls come from the whole dose curve; as a rule, active = well fitted activation curve with a large enough effect; inconclusive = small, poorly fitted or top-dose-only effect; inactive = flat fitted curve, though single readings scatter.
# Assay: qHTS assay for environmental chemicals that activate the Aryl hydrocarbon Receptor (AhR) signaling pathway (AID 651777); note: nearly all actives have a fitted effect of over 15% in size; for activation: % of control where 0% means no effect
# Conditions: 1A2-DRE human hepatoma cells, luciferase, 24 h; activation: active compounds read high
# Excerpt: National Center for Advancing Translational Sciences [NCATS]
# NIH Chemical Genomics Center [NCGC]
# U.S. Environmental Protection Agency [EPA]
# National Institutes of Environmental Health Sciences [NIEHS]
# National Toxicology Program [NTP]
# The Aryl hydrocarbon Receptor (AhR) plays a critical role in the development of cancer or neoplasm and its formation is most likely due to genetic mutations and the influence of environment. Exposure to environmental pollutants such as polycyclic aromatic hydrocarbons (PAH), their halogenated derivatives and heterocyclic amines causes the induction of phase I and II enzymes. The transcriptional activation of CYP1A2 is directly regulated by AhR.
# A cell based assay (1A2-DRE cells, developed by Puracyp, Inc., CA) was used to assess the activation of AhR. Human hepatoma cells were stably transfected with the dioxin response element (DRE) and CYP1A2 promoter fused to a luciferase gene. Increased luciferase activity can be used to identify the compounds that cause the induction of CYP1A2 and AhR activation.
# 1,200 cells in 5 uL/well were dispensed into white wall/solid bottom 1536-well plates using a Multidrop Combi (Thermo Scientific) dispenser. Following transfer of 23 nL compound or DMSO vehicle by a pin tool, the plates were incubated 24 hr at 37 C and 5% CO2. 5 ul One-Glo (Promega) was then added to each well and following 30 min incubation at room temperature, luciferase activity was quantified on a ViewLux CCD-based plate reader.
# Potency is the fitted concentration of half-maximal effect.
Structure (SMILES),activation,Potency
CCCCC(CC)COC(=O)c1ccc(N(C)C)cc1 (centres undefined),8.87% (inactive) and 0.16% (inactive),–
CCCCOC(=O)CC(CC(=O)OCCCC)(OC(C)=O)C(=O)OCCCC,0.777% (inactive),–
COc1cc([C@H]2Oc3cc([C@H]4Oc5cc(O)cc(O)c5C(=O)[C@@H]4O)ccc3O[C@@H]2CO)ccc1O,0.406% (inactive),–
CCCN(CCC)S(=O)(=O)c1ccc(C(=O)O)cc1,-1.19% (inactive) and -0.648% (inactive),–
CCCCCCCCCCCCCC(=O)OC(C)C,-0.593% (inactive),–
C/C=C/c1ccc(O)c(OC)c1,3.77% (inactive) and 1.82% (inactive),–
C=C[C@H]1CN2CC[C@H]1C[C@@H]2[C@@H](O)c1ccnc2ccc(OC)cc12,4.17% (inactive),–
CCOc1ccccc1C(N)=O,0.471% (inactive),–
C#C[C@]1(O)CC[C@H]2[C@@H]3CCC4=Cc5oncc5C[C@]4(C)[C@H]3CC[C@@]21C,0.604% (inactive),–
CCCCCCCCCCCCCCCC(=O)O,0.499% (inactive),–
CCCCCCCC/C=C\CCCCCCCCN,-0.319% (inactive),–
NC(=O)c1ccccc1O,2.51% (inactive),–
CCCCCCCCOc1ccc(C(=O)c2ccccc2)c(O)c1,-9.5% (inactive),–
O=C(O)c1ccc(S(=O)(=O)N(Cl)Cl)cc1,0.0057% (inactive),–
Oc1ccc(Cl)cc1Cc1cc(Cl)ccc1O,-1.39% (inactive) and 3.39% (inactive),–
NCCNc1cccc2ccccc12,–,39.8 µM (active)
Oc1c(Cl)cc(Cl)c(Cl)c1Cc1c(O)c(Cl)cc(Cl)c1Cl,3.13% (inactive) and 3.58% (inactive),–
COc1ccc(C(=O)c2ccccc2)c(O)c1,8.63% (inactive) and 11.4% (inactive),–
CCOc1ccc(NC(C)=O)cc1,1.23% (inactive) and 0.542% (inactive),–
CCCCCCCCCCCCCCCCO,1.7% (inactive),–
CC(C)(C)CC(C)(C)c1ccc(O)c(-n2nc3ccccc3n2)c1,5.11% (inactive),–
CC1(C)OC[C@@H]2O[C@@]3(C(=O)O)OC(C)(C)O[C@H]3[C@@H]2O1,1.2% (inactive),–
C=C[C@@]1(C)CC(=O)[C@]2(O)[C@@]3(C)[C@@H](O)CCC(C)(C)[C@@H]3[C@H](O)[C@H](OC(C)=O)[C@@]2(C)O1,–,17.8 µM (active)
COc1ccc(C(Cl)=C(c2ccc(OC)cc2)c2ccc(OC)cc2)cc1,-0.915% (inactive),–
